According to PubChem BioAssay AID504834 (National Center for Advancing Translational Sciences (NCATS), 2011):
Several values for one entry are separate records, joined by “and”; a condition that tells them apart may be missing. Identical values can stand only once. Screen size: about 320,000 compounds; about 22,000 (6.9%) were called active. Inconclusive results (about 27%) are left out. This is one part of a sample in which actives are shown more often than they occur. A number with no mark means an inactive call. Calls follow the shape of the dose curve; as a rule, active = well fitted inhibition curve with a large enough effect; inconclusive = small, poorly fitted or top-dose-only effect, or another doubt; inactive = no such curve, though single readings can be large or run the other way.

Assay: Primary qHTS for delayed death inhibitors of the malarial parasite plastid, 96 hour incubation
Settings: P. falciparum luciferase reporter growth; series mostly up to 28.7 µM; activity change, negative = inhibition: at the top concentration
Procedure, shortened: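 Cell-based qHTS: luciferase-tagged P. falciparum in erythrocytes (2% hematocrit, 0.05% parasitemia final) incubated with compounds for 96 hours, 37 C, 5% CO2; luciferase detection reagent then added and luminescence measured.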
% is scaled to controls: 0 for no effect and ±100 for the full control effect; potency is read from the fitted curve at half-maximal effect.

Row | Structure (SMILES) | activity change, negative = inhibition [%] | Potency
1 | COc1cccc(C(=O)OCc2cc(=O)oc3c(C)c(C)ccc23)c1OC | 33.8 | 
2 | Cc1cc(NC(=O)[C@H](C)NC(=O)c2ccco2)ccc1Br | -0.221 | 
3 | O=C(Nc1cccc(-c2nc3ccccc3[nH]2)c1)c1ccc(C(=O)Nc2cccc(-c3nc4ccccc4[nH]3)c2)cc1 |  | 0.37 µM (active)
4 | CCOc1ccccc1-c1cc(C(=O)N2CCOCC2)c2ccccc2n1 | -10.4 | 
5 | COc1cccc(COC(=O)C2CCN(S(=O)(=O)c3cccs3)CC2)c1OC | 8.27 | 
6 | CN(C)S(=O)(=O)c1ccc(Cl)c(NC(=O)COC(=O)CC(NC(N)=O)c2ccc(Cl)cc2)c1 (stereo unspecified) | 5.17 | 
7 | COc1cc2c(cc1OC)C(c1cccc([N+](=O)[O-])c1)=NCC2 | 77.5 | 
8 | CCC(=O)Nc1ccc2c(c1)nc(CCN1CCN(c3ccccn3)CC1)n2C | -14.1 | 
9 | N#Cc1ccc(OCC(=O)NC(=O)NC2CCS(=O)(=O)C2)cc1 (stereo unspecified) | 2.04 | 
10 | COc1ccccc1CNC(=O)CCCn1c(=O)c2ccccc2n(CC(=O)NC2CCCC2)c1=O |  | 4.65 µM (active)
11 | CCc1nc(N2CCN(C(C)=O)CC2)c2c3c(sc2n1)CCCC3 | 0 | 
12 | O=c1cc(N2CCCCC2)c(-c2ccccc2)nn1Cc1cccc(F)c1 |  | 11.7 µM (active)
13 | COc1cccc(NC(=O)c2ccc(S(=O)(=O)N(C)C)cc2)c1 | 4.96 | 
14 | Cc1ccccc1OC(=O)Cn1c(C(F)(F)F)nc2ccccc21 | 42.4 | 
15 | COC(=O)COc1ccc2c(c1C)O/C(=C\c1ccco1)C2=O | 86.9 | 
16 | O=C(NCc1cccnc1)Nc1ccccc1F | 2.75 | 
17 | CCOc1ccc(NC(=S)N2CCC(N(C)CC3CCCO3)CC2)cc1 (stereo unspecified) |  | 11.7 µM (active)
18 | CN(C)c1nccc(NCc2ccccc2)c1C#N | -1 | 
19 | Cc1ccc(OCC(=O)Nc2ccc(C(=O)O)cc2NC(=O)COc2ccc(C)c(C)c2)cc1C | -5.47 | 
20 | CC(=O)C[C@@H](O)CC(=O)[C@H]1OC(=O)CCCCCCc2ccccc21 | 33.7 | 
21 | O=C(Nc1cccc(-c2cccc(Cl)c2)c1)C1CCN(C2CCC2)CC1 |  | 10.4 µM (active)
22 | CCCc1nn(C)c2c(=O)[nH]c(-c3cc(S(N)(=O)=O)ccc3OCC)nc12 | -15.6 | 
23 | O=C(c1ccccc1)N1CCN(C(=O)c2cc3nc(-c4ccccc4)cc(C(F)(F)F)n3n2)CC1 | -1.61 | 
24 | COc1ccc(CNC(=O)c2ccc(Br)s2)cc1OC | 5.99 | 

Row | Structure (SMILES) | activity change, negative = inhibition [%] | Potency
25 | CCOC(=O)C1CN(S(=O)(=O)c2ccc(OC)cc2)c2cc(Cl)ccc2O1 (stereo unspecified) | 23.2 | 
26 | Cc1cc(C)nc(N2CCC(C(=O)Nc3ccc4c(c3)OCCO4)CC2)n1 |  | 9.28 µM (active)
27 | COc1cccc(CN(C)CC(=O)Nc2sc3c(c2C#N)CCC3)c1 | -16.4 | 
28 | CCn1c(SCC(=O)NC2CC2)nnc1-c1ccccn1 | 1.07 | 
29 | Cc1c(C(=O)NC(C)C2CC3CCC2C3)cccc1[N+](=O)[O-] (stereo unspecified) | 0.444 | 
30 | O=C1CC2(CC(c3ccc(Cl)cc3)=NO2)C(=O)N1c1ccccc1 (stereo unspecified) | -4.38 | 
31 | CCOc1ccc(NC(=O)CC2C(=O)N(c3ccccc3)C(=O)N2CCOC)cc1 (stereo unspecified) | 35.9 | 
32 | CC(C)Cn1c(N)c(C(=O)COC(=O)C2CCCN2C(=O)c2cccs2)c(=O)n(C)c1=O (stereo unspecified) | 2.49 | 
33 | O=S(=O)(Nc1ccccc1Cl)c1cccc2nsnc12 | -16.2 | 
34 | Cc1ccc(S(=O)(=O)NNC(=O)/C=C/c2cccc(F)c2)cc1 | 1.02 | 
35 | O=S(=O)(NCCCN1CCOCC1)c1ccc(F)c(Cl)c1 | -15.7 | 
36 | COc1cccc(CCNC(=O)c2cccc(NC(=O)C3=C(C)OCCS3)c2)c1 |  | 11.7 µM (active)
37 | CC(C)C[C@H](NC(=O)C1CC(=O)N(c2ccc3c(c2)OCCO3)C1)C(=O)NC1CCCC1 (stereo partly specified) | -33.8 | 
38 | COc1ccc(C(=O)N2CCCCC2C(=O)Nc2ccc(-n3nc(C)cc3C)cc2)o1 (stereo unspecified) |  | 10.4 µM (active)
39 | CCC(=O)N1c2ccc(S(=O)(=O)NCc3ccco3)cc2CC1C (stereo unspecified) | 100 | 
40 | O=C1CSC(=S)N1c1ccc(Cl)c(Cl)c1 | 30 | 
41 | CCN(CC(=O)NCc1cccs1)S(=O)(=O)c1ccc(NC(C)=O)cc1 | -23.3 | 
42 | Cc1ccc(-c2noc(-c3ccccc3C(=O)NCC3CCCO3)n2)cc1 (stereo unspecified) | 23.6 | 
43 | CC(Sc1nnc(-c2cccs2)n1C1CC1)C(=O)NCC1CCCO1 (stereo unspecified) | 24.7 | 
44 | COc1ccccc1CNC(=O)C1CCN(S(=O)(=O)c2ccc3c(c2)CC(C)N3C(=O)C2CC2)CC1 (stereo unspecified) | 3.97 | 
45 | OC(COc1ccc(Br)cc1)CN1CCCC1 (stereo unspecified) | 8.39 | 
46 | COCCNC(=O)COc1ccccc1C | 30.4 | 
47 | CCOC(=O)c1ccccc1NC(=O)CSc1nc2ccccc2c(=O)[nH]1 | -0.129 | 
48 | CNS(=O)(=O)c1cccc(C(=O)NC2CCCc3ccccc32)c1 (stereo unspecified) | -8.59 | 

Row | Structure (SMILES) | activity change, negative = inhibition [%] | Potency
49 | CCOc1ccc(S(=O)(=O)N2CCCC(C(=O)N3CCC(C(N)=O)CC3)C2)cc1Cl (stereo unspecified) | 26.6 | 
50 | CNC1(c2nnnn2-c2c(C)cccc2C)CCOC(C)(C)C1 (stereo unspecified) | -24.4 | 
51 | COc1ccc(CCNC(=O)CN2C(=O)COc3ccc(S(=O)(=O)N4CCCC4)cc32)cc1OC | 24 | 
52 | Oc1c(Cl)cc(Cl)c(Cl)c1Cc1c(O)c(Cl)cc(Cl)c1Cl |  | 12 µM (active) and 9.28 µM (active)
53 | O=C(NC1CCCCCCC1)c1cccs1 | 23.4 | 
54 | O=C(NCCc1csc(-c2ccccc2)n1)c1ccccc1F | 0.738 | 
55 | COc1cc(NC(=O)C2CCN(c3cnccn3)CC2)cc(OC)c1 |  | 2.62 µM (active)
56 | COc1ccc(S(=O)(=O)N2CCOCC2)cc1NC(=O)CSc1cc(C)ccc1C |  | 7.38 µM (active)
57 | Cc1ccc(S(=O)(=O)CC(=O)Nc2sc(C)c(C)c2C(N)=O)cc1 | 1.09 | 
58 | CCn1ccnc1CN(C)C(=O)c1ccc2nc(Cc3ccc(OC)cc3)oc2c1 | -22.5 | 
59 | COc1ccc(C2CC(c3cccs3)=NN2C(=O)COC(=O)c2cc3ccccc3cc2O)cc1OC (stereo unspecified) | 0 | 
60 | COC(=O)CCC(=O)N1CCCC(CO)(Cc2ccccc2)C1 (stereo unspecified) |  | 0.37 µM (active)
61 | CCOC(=O)C1CCN(S(=O)(=O)c2ccc3c(c2)N(C)C(=O)CC(=O)N3C)CC1 | -18.2 | 
62 | COc1ccc(OC)c(Nc2nc(-c3ccc(O)c(O)c3)cs2)c1 | 12 | 
63 | CN(c1ccccc1)S(=O)(=O)c1ccc(C(=O)NCCc2ccccc2)cc1 | 4.97 | 
64 | O=C(CCc1nnc2ccc(NCc3ccco3)nn12)Nc1cc(F)ccc1F | -2.28 | 
65 | CC(C)C(=O)NCC(c1cccs1)S(=O)(=O)c1ccc(F)cc1 (stereo unspecified) | 19.9 | 
66 | OC1CCCN(c2ncnc3c2nnn3Cc2c(F)cccc2Cl)C1 (stereo unspecified) | 45.1 | 
67 | CCOc1ccc(NS(=O)(=O)c2ccc(Cl)c(C(=O)N(C)Cc3cccnc3)c2)cc1 | -18.3 | 
68 | CCOC(=O)c1c(NC(=S)NC)sc2c1CCCC2 |  | 8.28 µM (active)
69 | COc1ccc(-n2nnnc2CNC(=O)c2ccc3ccccc3c2)cc1 | -2.21 | 
70 | CCc1ccc(N(CC(=O)NCc2cccnc2)S(=O)(=O)c2ccccc2)cc1 | 38.2 | 
71 | CCOc1ccccc1C1CC(c2ccccc2)Nc2nc(N)nn21 (stereo unspecified) | 3.66 | 
